# High-throughput results deposited in PubChem BioAssay by several laboratories.
# An excerpt weighted towards active compounds, which were near 4.1% of everything screened.
# TWEAK-Fn14 inh: inhibitors of TWEAK-Fn14 signaling, primary screen, luciferase reporter cells, uHTS. TWEAK-stimulated Fn14 reporter cells, luciferase luminescence, 8 h. inhibition, % at 10 µM. actives 2% (n = 360,000); in the data active means inhibition above about 50%
# TROY NFkB inh: inhibitors of TROY-driven NF-kB signaling, primary screen, Q293 LMP1-TROYcd cells, NF-kB luciferase, uHTS; inhibition, % at 10 µM; AID 1347056, 2019; actives 0.98% (n = 360,000); Q293 LMP1-TROYcd NF-kB luciferase reporter, 4 h;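 active means compounds whose plate-normalised and pattern-corrected inhibition of the luciferase reporter signal at the single screening dose is 50% or more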
# EBV LMP1 NFkB: EBV LMP1-driven NF-kappaB luciferase reporter inhibitors, primary screen, cell-based, luminescence, single point; LMP1-induced NF-kappaB luciferase reporter cells; inhibition, % at 12.5 µM; actives 0.69% (n = 350,000); in the data active means inhibition above about 41%;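 further: 0% = neutral control wells and 100% = reference inhibitor control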
# TRPM1 prom inh: inhibitors of MITF-dependent TRPM1 promoter reporter, primary screen, cell-based, SK-MEL-5, single point, luciferase; SK-MEL-5 TRPM1 promoter luciferase, 24 h; actives 0.83% (n = 330,000); inhibition, % at 12.5 µM;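 active means mean inhibition across replicates of 60% or more, whatever share of single replicates reaches that level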
# Peg3 prom inh: Peg3 promoter-driven luciferase inhibitors, primary screen, cell-based, HeLa, luciferase luminescence; actives 1.7% (n = 360,000); inhibition, % at 20 µM; AID 588405, 2011; HeLa PEG-Prom luciferase reporter, overnight;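 active means inhibition of at least 50% at 20 µM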
# Shn3 inh set2: reduction of Shn3 3'UTR firefly luciferase signal, primary screen, Schnurri-3 inhibitor project, cell-based, Clone20 osteoblasts, set 2 | inhibition, % at 12.5 µM | AID 588674, 2011 | Clone20 osteoblast Shn3 3'UTR firefly luciferase, 24 h | actives 0.52% (n = 360,000);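 active means mean inhibition of at least 75% with every replicate also reaching 75%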;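 further: 0% = median of neutral control wells and 100% = pilot-screen positive control compound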
# * hit, by the source's call; / = not tested or not shown.
SMILES,TWEAK-Fn14 inh,TROY NFkB inh,EBV LMP1 NFkB,TRPM1 prom inh,Peg3 prom inh,Shn3 inh set2
Cc1cc(C(=O)COC(=O)c2ccc3c(c2)OCO3)c(C)n1Cc1cccs1,21,-6,-16,-18,-291,-4
O=C(O)c1cc(=O)c2c(OCC(O)COc3cccc4oc(C(=O)O)cc(=O)c34)cccc2o1,-7,5,76*,6,-15,-20
Cc1ccc(Cl)cc1NC(=O)CC(O)(C(F)(F)F)C(F)(F)F,31,54*,14,4,41,29
COc1ccc(OCC(=O)Nc2ccc3c(c2)nc(CCN2CCN(C)CC2)n3C)cc1,-3,-38,4,1,4,0
CNC(=O)OCc1nc(SSC(C)(C)C)n(C)c1COC(=O)NC,89*,-8,13,58,94*,96*
NC(=N\N=Cc1ccco1)/C(N)=N/N=Cc1ccco1,72*,-12,-22,-28,-165,-12
Cc1ccsc1-c1nc(CSCC(=O)N2CCN(c3ccccc3)CC2)c(C)o1,10,-1,81*,13,9,10
Cc1c(Cl)cccc1N=C1NC(=O)CS1,0,-18,-9,/,12,18
Cc1cc(C)n(-c2cccc(C(=O)O)c2)n1,80*,19,-22,-13,5,-20
CSc1ccc(CN(C)C(=O)c2cccc(S(=O)(=O)N3CCN(Cc4ccccc4)CC3)c2)cc1,13,9,13,28,11,88*
O=C(NNc1c2ccccc2nc2ccccc12)c1ccc(O)cc1O,-35,-37,-9,6,-15,12
CC(C)(C)NC(=O)C[C@H]1C[C@H](C(=O)N2CCCCC2)[C@@]2(CCc3ccccc3)c3[nH]c4cc(-c5ccco5)ccc4c3CCN2C1=O,3,3,3,-3,16,12
COc1cc(NC(=O)c2cc3cccc(OC)c3o2)cc(C(=O)Nc2cccc(C(F)(F)F)c2)c1,57*,16,13,51,41,50
CCOC(=O)c1sc(NC(=O)CCN2C(=O)C3CCCCC3C2=O)cc1C (centres undefined),-2,-3,-8,7,6,1
O=C(NCC1CCN(Cc2ccc(Cl)cc2)CC1)C1CCCN(c2ncnc3c2nc2n3CCCCC2)C1 (centres undefined),22,25,21,27,51*,26
Cc1c(Cl)c(=O)oc2cc(OCC(=O)NCc3cccs3)ccc12,-21,-5,-2,-4,9,-11
COc1ccc(OCc2cccc(C(=O)NN)c2)cc1,-30,-55,62*,50,-24,21
COc1ccc(C(=O)/C=C/c2ccccc2)c(O)c1,21,-65,-3,/,-98,-20
CCc1ccccc1N(CC(=O)N1CCCC1)S(C)(=O)=O,4,0,9,-14,3,-5
O=C(Cc1cccc([N+](=O)[O-])c1)Nc1ccc(C(=O)N2CCCCC2)cc1,-15,-2,4,-9,4,9
CC(=O)Nc1ccc(SCC(=O)NC(=O)c2ccccc2Br)cc1,-30,-1,4,-1,-5,-2
Cc1cc(/C=C2\SC(=S)N(Cc3ccco3)C2=O)c(C)n1-c1ccccc1,62*,4,0,-21,-165,-50
O=C(COc1ccc(Br)cc1CNC1CCCC1)Nc1ccccc1,8,-6,-1,-23,-21,21
Cc1cccc(C2(c3cccc(C)c3)CC2C(=O)Nc2ccc([N+](=O)[O-])cc2O)c1 (centres undefined),74*,60*,39,66*,54*,73
COc1ccc(S(=O)(=O)N2CCN(CC(=O)Nc3ccc(C)c(F)c3)CC2)cc1,-7,-3,50*,8,25,2
SMILES,TWEAK-Fn14 inh,TROY NFkB inh,EBV LMP1 NFkB,TRPM1 prom inh,Peg3 prom inh,Shn3 inh set2
CCN1CCN(c2ccc(NC(=O)c3ccc([N+](=O)[O-])o3)cc2Cl)CC1,24,-9,-37,71*,102*,68
CCc1c(C(=O)NNC(=S)NCCc2ccccc2)csc1C,-19,-41,0,-7,-61,-9
Cc1sc(NC(=O)C2CSC3(C)CCC(=O)N23)nc1-c1ccccc1 (centres undefined),24,15,-9,-4,-2,-14
Cc1cc(C(=O)CCl)c(C)n1-c1ccon1,0,-3,4,57,53*,20
Cc1cccc(CN2C(=O)/C(=C\c3ccc(C(=O)NCCCN4CCN(C)CC4)cc3)Oc3ccccc32)c1,-173,-11,-1,94*,87*,12
COC(=O)c1ccccc1NC1=C/C(=N\S(=O)(=O)c2ccc(C(=O)O)cc2)c2ccccc2C1=O,94*,43,-14,90*,105*,80
Cc1nonc1OCCNc1ccc([N+](=O)[O-])cc1[N+](=O)[O-],2,7,6,25,65*,-13
COc1ccccc1N1CCN(C(=O)Cn2nc(C(F)(F)F)c3c2CCC3)CC1,53*,/,-8,3,17,-22
N=C(N)SCP(=O)(c1ccccc1)c1ccccc1,9,12,54*,11,0,-4
C=CCOc1ccc(S(C)(=O)=O)cc1,1,-2,2,-1,13,4
O=C(CCCN1C(=O)c2ccccc2C1=O)Nc1ccc2c(c1)OCCO2,-10,-16,-2,-12,-1,4
COC(=O)c1cc(OC)c(OC)cc1NC(=S)N1CCCC(CO)C1 (centres undefined),-4,-11,0,4,6,-53
Cc1ccc(-n2ncc3c2CC(C)(C)CC3NC(=O)CCN2CCCO2)cc1 (centres undefined),-4,-29,/,-4,50*,3
Cc1ccc(CCNC(=O)CCc2nc3ccccc3[nH]2)cc1,1,6,57*,-8,7,5
N#C/C(=C/c1ccc(Sc2nc3ccccc3[nH]2)o1)c1cccc(Br)c1,39,68*,1,9,31,16
CCC(CC)C(=O)N(C)c1c(C)nc2c(OCc3ccc(OC(F)F)cc3)cccn12,9,-7,/,/,23,-14
C#CCOCCOCCOCCNc1nc(N2CCN(C(=O)CCCCCCCCCCNC(=O)[C@H]([C@@H](C)CC)n3cc(CCCCCN)nn3)CC2)nc(N2CCN(C(=O)CCCCCCCCCCNC(=O)[C@H]([C@@H](C)CC)n3cc(CCCCN=C(N)N)nn3)CC2)n1,42,39,10,99*,71*,37
CC(C)OC(=O)Cc1nc2sc(-c3ccccc3)cc2c(=O)[nH]1,-11,-59,-11,/,-150,-40
Cc1ccccc1Cn1c(=N)n(CC(=O)c2ccc([N+](=O)[O-])cc2)c2ccccc21,10,9,-26,66*,71*,-13
CC(=O)Nc1ccc(SCC(=O)c2cc(C)n(-c3ccccc3F)c2C)cc1,87*,66*,-16,0,18,6
O=C(NCC1CCCN(Cc2ccc3nonc3c2)C1)c1ccc(F)cc1 (centres undefined),7,71*,8,-4,8,9
CC(=O)NC(c1ccc(F)c(F)c1)c1nc(-c2ccc3c(c2)OCO3)cs1 (centres undefined),-22,-11,/,/,-9,3
